The text below walks through data of PubChem BioAssay.

A short description of the assay: calcein-AM signal in unstimulated myeloma cells – cell-based, calcein-AM fluorescence, 48 h, PK04 Diversity Set, profiling panel (AID 1166).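 Also: cells grown under basal conditions without added stimulus; test concentration not given here.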 Particulars: RPMI8226 myeloma viability, higher = more signal.
For the compound `O=C(CS)NCCCCCNC(=O)[C@@H]1C[C@@H]2C(=O)NCC(=O)N2[C@@H]1c1cccc(OCCO)c1`, the z-score is 0.842.

As for `O=C(CS)NCCCCCNC(=O)[C@H]1C[C@H]2C(=O)NCC(=O)N2[C@H]1c1cccc(OCCO)c1`, the z-score is 0.111.

For `CN(C)CCCCNC(=O)[C@@H]1C[C@@H]2C(=O)N[C@@H](CCCCN)C(=O)N2[C@@H]1c1ccc(O)cc1`, the z-score is 0.473.

Take `COc1ccc(CCNC(=O)[C@@]2(C)c3ccccc3C(=O)N(c3ccc(C)cn3)[C@H]2c2ccc(CO)cc2)cc1`: the z-score was -0.081.

Take `O=C(NCCN1CCOCC1)[C@@H]1c2ccccc2C(=O)N(Cc2cc(C(F)(F)F)cc(C(F)(F)F)c2)[C@H]1c1ccc(CO)cc1`: the z-score was -0.0119.

`O=C(NCc1ccccc1)[C@@H]1c2ccccc2C(=O)N(C2Cc3ccccc3C2)[C@H]1c1ccc(CO)cc1`: the z-score is -1.3.

In the case of `COCCOC(=O)N1C(=O)[C@@]2(c3cc(C#CC4(O)CCCCCC4)ccc31)[C@H](C(=O)Nc1nc3ccccc3s1)[C@H]1C(=O)O[C@H](c3ccccc3)[C@H](c3ccccc3)N1[C@@H]2c1ccccc1OCCO`, the z-score is -3.42.

`CC1CC/C=C\[C@H]2OC34C=CCN(c5ccc6ccccc6c5)C(=O)[C@H]3N(CCO)C(=O)[C@@H]4C2C(=O)O1` (stereo not given in full): the z-score was -0.36.

On to `O=C1O[C@@H](c2ccccc2)[C@@H](c2ccccc2)N2[C@@H](c3ccc(OCCO)cc3)[C@]3(C(=O)Nc4ccc(C#CCCO)cc43)[C@@H](C(=O)NC[C@H](O)c3ccccc3)[C@H]12`, for which the z-score was 0.407.

Take `O=C1OCCC/C=C\[C@H]2OC34C=CCN(c5ccc6ccccc6c5)C(=O)[C@H]3N(CCCCCO)C(=O)[C@@H]4C12` (stereo not given in full): the z-score is -0.681.

Regarding `CC(C)CNC(=O)[C@@]1(Cc2ccccc2I)c2ccccc2C(=O)N(Cc2ccccc2C(F)(F)F)[C@H]1c1ccc(CO)cc1`, the z-score is -0.548.

In the case of `C#CCOc1ccc(C[C@@H](C(=O)OC)N(CC#C)[C@@H](/C=C/C2CC2)[C@H](O)Cc2ccccc2)cc1`, the z-score is -2.19.

Take `CCOC(=O)[C@H]1C/C=C/C[C@H](C(=O)OCC)C(=O)O[C@H]2[C@@H](OC)O[C@H](CO)[C@@H](OC(=O)c3ccc(Br)cc3)[C@@H]2OC1=O`: the z-score was -3.75.

In the case of `O=C1[C@@]23C=C(Br)[C@H](C[C@@H]2COC3)[C@]12CO2`, the z-score is -2.02.

For the compound `O=C1NC(=O)C2C1C=CC(C(O)c1ccc(-c3ccccc3)s1)N2Nc1ccc(Cl)cc1Cl` (stereo not given), the z-score was -3.05.

Take `C=C(C(=O)CC[C@H](OC(C)=O)c1ccccc1OCCO)C(C)C`: the z-score was -1.94.

Regarding `O=C1C2C=CC(C(O)COCc3ccccc3)N(Nc3ccc([N+](=O)[O-])cc3)C2C(=O)N1c1ccccc1` (stereo not given), the z-score is -0.0326.

For the compound `COCC(=C=CC[C@H](O)c1cccc(OCCO)c1)CCO`, the z-score is 0.256.

`NCCCCCCNC(=O)[C@H]1C[C@H]2C(=O)N[C@@H](Cc3ccccc3)C(=O)N2[C@H]1c1cccc(OCCO)c1`: the z-score was 0.112.

Regarding `CCCCCN1CC=CC23O[C@@H]4C=CCOC(=O)[C@@H]4[C@H]2C(=O)N(C(C)CO)[C@@H]3C1=O` (stereo not given in full), the z-score is -0.0937.

Regarding `CC(c1ccccc1)C(O)C1C=CC2C(=O)N(C)C(=O)C2N1NC(=O)OC(C)(C)C` (stereo not given), the z-score is -0.347.

For `COCCCNC(=O)[C@@H]1c2ccccc2C(=O)N(Cc2ccccc2)[C@H]1c1ccc(CO)cc1`, the z-score is 0.437.

For the compound `COCCOC(=O)N1C(=O)[C@@]2(c3cc(C#CCCO)ccc31)[C@H](c1ccc(OCCO)cc1)N1[C@H](c3ccccc3)[C@H](c3ccccc3)OC(=O)[C@H]1[C@@H]2C(N)=O`, the z-score was -0.804.

On to `COc1ccc(C(=O)Nc2ccc(CN3C(=O)[C@]4(O[C@H](CC(=O)N5CCC[C@H]5CO)[C@@H]([Si](C)(C)c5ccc(OC)cc5)[C@@H]4C)c4ccccc43)cc2)cc1`, for which the z-score is -4.35.

On to `C=CC[C@]1(C(N)=O)COC(c2ccc(OCCCO)cc2)=N1`, for which the z-score is 1.3.

`COC(=O)[C@@]1(Cc2ccccc2)[C@H]2c3cc(C(=O)N(C)C)n(CCc4c[nH]c5ccc(O)cc45)c3C[C@H]2CN1C(=O)c1ccccc1`: the z-score was -0.235.

`COc1ccc(C#Cc2ccc3c(c2)[C@]2(C(=O)N3)[C@H](c3ccc(O)cc3)N3[C@H](c4ccccc4)[C@H](c4ccccc4)OC(=O)[C@H]3[C@@H]2C(=O)N2CCc3cc(OC)c(OC)cc3C2)cc1`: the z-score was -2.87.

With `O=C1OCCC=C[C@H]2OC34C=CCN(Cn5nnc6ccccc65)C(=O)[C@H]3N(CCO)C(=O)[C@@H]4C12` (stereo not given in full), the z-score was -1.08.

As for `CC(C)Cc1ccc(CN2CC[C@@H](N)C2)cc1`, the z-score is -1.65.

In the case of `C[N+](C)(C)CCCCCCNC(=O)[C@H]1C[C@H]2C(=O)N[C@@H](Cc3ccccc3)C(=O)N2[C@H]1c1cccc(OCCO)c1`, the z-score was 0.517.

As for `CO[C@H]1O[C@H](CO)[C@@H](OC(=O)Nc2ccc(Oc3ccccc3)cc2)[C@H](OC(=O)Nc2ccc3c(c2)OCO3)[C@@H]1OC(=O)Nc1ccc2c(c1)OCO2`, the z-score is -1.74.

`C=C(CCCC)/C(=C/C[C@@H](OC(C)=O)c1ccccc1OCCO)c1cc(C(=O)OC)ccc1OC`: the z-score is -0.354.

On to `C=CCC(OC(C)=O)[C@@H]1[C@@H](N(Cc2cc3ccccc3o2)C(=O)Cc2ccc(OC)cc2)c2cc(OCCCO)ccc2N1C(=O)c1ccc2ccccc2c1` (stereo not given in full), for which the z-score is -0.668.

For the compound `O=C1C2C=CC(C(O)c3c(F)cccc3Cl)N(Nc3ccccc3F)C2C(=O)N1c1ccccc1` (stereo not given), the z-score was -0.0072.

With `CN(C)C(=O)[C@]1(Cc2ccccc2)N=C(c2ccc(OCCCO)cc2)O[C@@H]1c1ccccc1N=[N+]=[N-]`, the z-score is -4.26.
